Screening data: PubChem, several laboratories
Mdm2-MdmX inh: inhibitors of human Mdm2-MdmX association, primary screen, cell-based, luminescence, split luciferase, SaOS-2, uHTS | Protein Mdm4 (Homo sapiens) + E3 ubiquitin-protein ligase Mdm2 (Homo sapiens), … | SaOS-2 split-luciferase Mdm2/MdmX complementation | inhibition, % at 8 µM | actives 3% (n = 330,000);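 active = inhibition of at least 50% at 8 µM in the primary screen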
MPTP block: mitochondrial permeability transition pore inhibitors, primary screen, biochemical, isolated mouse mitochondria, absorbance. actives 1.4% (n = 360,000). Ca2+ swelling absorbance, 30 min. inhibition, % at 10 µM;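 active = inhibition of 50% or more, scaled per plate between neutral and stimulator controls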
Beta apoptosis: inhibitors of cytokine-induced beta cell apoptosis, primary screen, luminescence; protection from apoptosis, % (no concentration beside the values); AID 435005, 2010; INS-1E cytokine-induced death, ATP luminescence, 48 h; percent of positive-control rescue, neutral wells zero; actives 0.8% (n = 300,000);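 active = Every replicate reaches about 75%, or at least half do and their mean reaches it too, limit read from the data; inconclusive = At least half of replicates reach the limit but their mean does not; inactive = Under half of replicates reach the limit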;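 also: higher means more ATP so stronger rescue from cytokine killing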
CSC inhib: cancer stem cell viability inhibitors, primary screen, luminescence. actives 1.1% (n = 300,000). inhibition, % at 7.5 µM. AID 2717, 2010. cancer stem cell-like cells viability; in the data active = inhibition above about 75%; inconclusive = no clear call, values can overlap the other calls; tested in HMLE shEcad cells
Calb FLC: C. albicans growth inhibition with fluconazole, primary screen, CaCi-2 strain, Alamar Blue fluorescence | C. albicans CaCi-2 (fluconazole-resistant clinical isolate) + fluconazole, 48 h | growth inhibition, % (concentration not given with the values) | actives 0.57% (n = 300,000);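 active = growth inhibition above about 58% in most replicates, limit read from the data, passing the limit was not always enough; inconclusive = exactly half the replicates above a set limit; inactive = most replicates below a set limit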;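 also: all wells also contain fluconazole at 8 µg/ml as a sub-toxic cotreatment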
SKKanGAS inh: S. pyogenes SKKanGAS growth inhibitors in kanamycin, primary screen, streptokinase expression inhibitor project, SKKanGAS strain, BacTiter-Glo luminescence. 6 h. inhibition, % at 7.5 µM. actives 1.3% (n = 300,000). AID 1662, 2009;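 active = mean replicate score, as percent of positive control median, at least 50; inconclusive = mean below 50 but one replicate at or above 50; inactive = mean and every replicate below 50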;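 also: strain carries kanamycin resistance gene driven by streptokinase promoter and grows in 40 µg/ml kanamycin; loss of luminescence reflects streptokinase promoter inhibition or plain growth inhibition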
MPTP counter: fluorescence retest of MPTP screen hits in isolated mitochondria, single concentration. shares compounds with MPTP block. membrane potential, Rhodamine 123 fluorescence. inhibition, % at 10 µM. actives 78% (n = 5,000); in the data active = inhibition above about 22%
MPTP abs DR: mitochondrial permeability transition pore inhibitors, dose response, biochemical, absorbance, uHTS hits; shares compounds with MPTP block; isolated mitochondria swelling; IC50, µM; actives 58% (n = 780); in the data active = IC50 below about 20 µM
MPTP counter DR: fluorescent counter-screen in isolated mitochondria, dose response, counter-screen for MPTP inhibitor project, biochemical, fluorescence, uHTS hits; IC50, µM; isolated mitochondria counterscreen, fluorescence read-out; shares compounds with MPTP block; actives 49% (n = 780); in the data active = IC50 below about 80 µM
Large screens that a line does not name were inactive (follow-up assays come after a bar, where shown). Most compounds without a hit are left out; they make up all but 5.4% or so of the library.

CC(C)C[C@H]1CN(CCCC[C@@H]2CNC(=O)C(=O)N2CCc2ccccc2)C(=O)C(=O)N1CCC1CCCCC1	none (no result: Mdm2-MdmX inh, Beta apoptosis, CSC inhib, Calb FLC, SKKanGAS inh)
NC(=O)NCc1ccccc1	none
CCC(C)c1ccc(NC(=O)COc2c(F)c(F)c(C(F)(F)F)c(F)c2F)cc1 (configuration not stated)	MPTP block 83, SKKanGAS inh 67 | MPTP counter 95
CCCCNCCOCCOc1ccccc1-c1ccccc1	MPTP block 82.9 | MPTP counter inactive | MPTP abs DR inactive | MPTP counter DR inactive
CCc1ccc(OCC(=O)NC(NC(=S)Nc2ccccc2C)C(Cl)(Cl)Cl)cc1 (configuration not stated)	MPTP block 80.6 | MPTP counter 86.6
CC(Nc1nc(-c2ccccc2)nc2ccccc12)c1ccccc1 (configuration not stated)	CSC inhib inconclusive
Cc1ccc(COn2c(-c3ccc(Cl)cc3)nc3ccc([N+](=O)[O-])cc32)cc1	MPTP block 88 (no result: Beta apoptosis) | MPTP counter 84
O=C(CCl)N1CCN(CC(=O)N2CCCC2)CC1	none (no result: Beta apoptosis)
CCCN1C(=O)/C(=C/c2ccc(C)o2)SC1=Nc1ccc(OC)cc1	MPTP block 64.5 | MPTP counter inactive | MPTP abs DR inactive | MPTP counter DR inactive
C#CCOCCOCCOCCNc1nc(N2CCN(C(=O)[C@H](CCCCN)n3cc(CN)nn3)CC2)nc(N2CCN(C(=O)[C@H](CCCCN)n3cc([C@@H](N)[C@H](C)CC)nn3)CC2)n1	MPTP block 87.8 (no result: Calb FLC, SKKanGAS inh) | MPTP counter inactive | MPTP abs DR 6.44 | MPTP counter DR 64.6
CCSc1nnc(NC(=O)CSc2nc(CC)nc3c2c(=O)n(C)c(=O)n3C)s1	MPTP block 66.2 | MPTP counter inactive | MPTP abs DR inactive | MPTP counter DR inactive
Cc1sc(NC(=S)NC(=O)c2ccccc2)c(C#N)c1C	MPTP block 70 | MPTP counter 84
CCOC(=O)c1c(-c2cccs2)csc1NC(=O)CC(C)C	MPTP block 57.4 | MPTP counter inactive | MPTP abs DR inactive | MPTP counter DR inactive
C/C(=N\NC(=S)NCc1ccccc1)c1ccco1	none
Cc1ccc(-c2nn(-c3ccccc3)cc2CNCc2ccccc2)cc1	MPTP block 96 | MPTP counter inactive | MPTP abs DR 4.7 | MPTP counter DR 30
COC(=O)C1=C(C)N(C)C(C)=C(C(=O)OC)C1c1ccc(F)c(Br)c1	none
COc1ccc(CCNC(=O)c2cc(-c3cc(Cl)cc(Cl)c3)oc2C)cc1	MPTP block 77.2 | MPTP counter 20.9
Cc1cc(C(=O)CSc2nnc(-c3ccc4c(c3)OCO4)o2)c(C)n1-c1ccc(F)cc1	MPTP block 94.4 | MPTP counter 41.9
CCN(c1ccccc1)S(=O)(=O)c1cc(C(=O)Nc2cccc(Cl)c2)ccc1F	MPTP block 95 (no result: Beta apoptosis, CSC inhib) | MPTP counter 69
C=CCc1cccc(CNc2nc3ccccc3n2CC)c1O	none (no result: CSC inhib)
CC(C)(C)NC(=S)Nc1cccc(C(F)(F)F)c1	MPTP block 65 | MPTP counter 84
Cc1ccc(S(=O)(=O)N(Cc2ccc(C(F)(F)F)cc2)C(=O)N2CCN(C)CC2)cc1	none (no result: Beta apoptosis)
COc1ccc(-n2c(=S)[nH]c3cc(C(=O)NCc4ccco4)ccc3c2=O)cc1OC	none (no result: CSC inhib)
Cc1ccc(F)cc1NC(=O)CN1C(=O)NC2(CCCc3ccccc32)C1=O (configuration not stated)	none
O=C(Nc1cccc([N+](=O)[O-])c1)Nc1cccs1	MPTP block 89 | MPTP counter 85
Fc1ccc(CCNC(=S)Nc2ccc(F)c(Cl)c2)cc1	MPTP block 102.6 | MPTP counter 95.1
CCn1nc(C)c(CNC(=O)c2cc(COc3ccc(F)cc3Cl)on2)c1C	MPTP block 53 | MPTP counter 36
COc1ccc(NS(=O)(=O)c2cccc(C(=O)N/N=C(\C)c3ccncc3)c2)cc1	none
COc1ccc(-c2nc3cc(NC(=O)Cc4ccc(OC)c(OC)c4)ccc3o2)cc1	MPTP block 96 | MPTP counter 90
